# Measured values as given in the supplement of paper PMC8728848.
# The entries come from a sample that favours the strongest signals as a whole.
# B1: MpL2 (Macrolepiota procera) (protein)
# chain: MSTQVSSGQTYKITNVKAGTVIRLSGEDNKSIIGYPYHSGKNQQWTFNWTGKAWTLRSASSGSYLGIEGTPADGTRLVAVNDPFEWHIWRDEANENAFRIFVPFTNYNLDLSGYGDTTPGTPVQLWWTWEGLHQTWTIDRP
# How the values were obtained:
# Assay in all cases: glycan array binding signal (z-score within array); higher = stronger binding
# Conditions in all cases: glycan notation: IUPAC condensed, linker removed; mutation: D22R
# GalNAc4S6S(b1-4)GlcNAc = target: GalNAc4S6S(b1-4)GlcNAc
# Procedure, shortened: (§1)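 The binding signal is a Z-score computed within each array. Data were drawn from 3228 arrays in the Consortium for Functional Glycomics database, restricted to those with a known protein sequence. Scores were averaged over arrays of the same protein sequence at different concentrations or buffers, and over linkers, and negative values can be taken as non-binding.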
# GlcA(b1-6)Gal = target: GlcA(b1-6)Gal
# Procedure, shortened: as §1
# [1] = target: GlcNAc(a1-4)Gal(b1-4)GlcNAc(b1-3)Gal(b1-4)GlcNAc(b1-3)Gal(b1-4)GlcNAc
# Procedure, shortened: as §1
# GlcNAc(b1-3)Fuc = target: GlcNAc(b1-3)Fuc
# Procedure, shortened: as §1
# GlcNAc(b1-3)Gal = target: GlcNAc(b1-3)Gal
# Procedure, shortened: as §1
# [2] = target: GlcNAc(b1-3)Gal(b1-4)GlcNAc(b1-2)[GlcNAc(b1-3)Gal(b1-4)GlcNAc(b1-6)]Man(a1-6)[GlcNAc(b1-3)Gal(b1-4)GlcNAc(b1-2)Man(a1-3)]Man(b1-4)GlcNAc(b1-4)GlcNAc
# Procedure, shortened: as §1
# [3] = target: GlcNAc(b1-3)Gal(b1-4)GlcNAc(b1-3)Gal(b1-4)GlcNAc(b1-3)Gal(b1-4)GlcNAc(b1-3)Gal(b1-4)GlcNAc(b1-2)[GlcNAc(b1-3)Gal(b1-4)GlcNAc(b1-3)Gal(b1-4)GlcNAc(b1-3)Gal(b1-4)GlcNAc(b1-3)Gal(b1-4)GlcNAc(b1-6)]Man(a1-6)[GlcNAc(b1-3)Gal(b1-4)GlcNAc(b1-3)Gal(b1-4)GlcNAc(b1-3)Gal(b1-4)GlcNAc(b1-3)Gal(b1-4)GlcNAc(b1-2)Man(a1-3)]Man(b1-4)GlcNAc(b1-4)[Fuc(a1-6)]GlcNAc
# Procedure, shortened: as §1
# [4] = target: GlcNAc(b1-3)Gal(b1-4)GlcNAc(b1-6)[GlcNAc(b1-3)]Gal(b1-4)GlcNAc
# Procedure, shortened: as §1
# GlcNAc(b1-3)GalNAc = target: GlcNAc(b1-3)GalNAc
# Procedure, shortened: as §1
# [5] = target: GlcNAc(b1-4)[GlcNAc(b1-6)]GalNAc
# Procedure, shortened: as §1
# [6] = target: GlcNAc(b1-6)Gal(b1-4)GlcNAc
# Procedure, shortened: as §1
# [7] = target: Neu5Ac(a2-3)Gal(b1-3)GlcNAc(b1-2)Man(a1-3)[GlcNAc(b1-4)][Neu5Ac(a2-3)Gal(b1-3)GlcNAc(b1-2)Man(a1-6)]Man(b1-4)GlcNAc(b1-4)GlcNAc
# Procedure, shortened: as §1
# [8] = target: Neu5Ac(a2-3)Gal(b1-3)[Neu5Ac(a2-6)]GlcNAc(b1-3)[Fuc(a1-3)[Gal(b1-4)]GlcNAc(b1-6)]Gal(b1-4)Glc
# Procedure, shortened: as §1
# [9] = target: Neu5Ac(a2-3)Gal(b1-3)]Neu5Ac(a2-3)Gal(b1-4)]GlcNAc
# Procedure, shortened: as §1
# [10] = target: Neu5Ac(a2-3)Gal(b1-4)GlcNAc(b1-2)[Neu5Ac(a2-3)Gal(b1-4)GlcNAc(b1-4)]Man(a1-3)[GlcNAc(b1-4)][Neu5Ac(a2-3)Gal(b1-4)GlcNAc(b1-4)Man(a1-6)]Man(b1-4)GlcNAc(b1-4)GlcNAc
# Procedure, shortened: as §1
# [11] = target: Neu5Ac(a2-3)Gal(b1-4)GlcNAc(b1-3)Gal(b1-4)[Fuc(a1-3)]GlcNAc
# Procedure, shortened: as §1
# [12] = target: Neu5Ac(a2-3)Gal(b1-4)[Fuc(a1-3)]GlcNAc(b1-3)Gal(b1-4)[Fuc(a1-3)]GlcNAc(b1-3)Gal(b1-4)[Fuc(a1-3)]GlcNAc
# Procedure, shortened: as §1
# [13] = target: Neu5Ac(a2-6)Gal(b1-4)GlcNAc(b1-2)Man
# Procedure, shortened: as §1
# [14] = target: Neu5Ac(a2-6)Gal(b1-4)GlcNAc(b1-3)Gal(b1-3)GlcNAc
# Procedure, shortened: as §1
# [15] = target: Neu5Ac(a2-6)Gal(b1-4)GlcNAc(b1-3)Gal(b1-4)GlcNAc(b1-3)Gal(b1-4)GlcNAc(b1-2)Man(a1-3)[Neu5Ac(a2-6)Gal(b1-4)GlcNAc(b1-3)Gal(b1-4)GlcNAc(b1-3)Gal(b1-4)GlcNAc(b1-2)Man(a1-6)]GalNAc
# Procedure, shortened: as §1
# [16] = target: Neu5Ac(a2-6)Gal(b1-4)GlcNAc(b1-3)Gal(b1-4)GlcNAc(b1-3)[Neu5Ac(a2-6)Gal(b1-4)GlcNAc(b1-3)Gal(b1-4)GlcNAc(b1-6)]GalNAc
# Procedure, shortened: as §1
# [17] = target: Neu5Ac(a2-6)Gal(b1-4)GlcNAc(b1-3)GalNAc
# Procedure, shortened: as §1
# [18] = target: Neu5Ac(a2-6)Gal(b1-4)GlcNAc(b1-6)[Gal(b1-3)]GalNAc
# Procedure, shortened: as §1
# Neu5Ac(a2-6)GalNAc = target: Neu5Ac(a2-6)GalNAc
# Procedure, shortened: as §1
# [19] = target: Neu5Ac(a2-8)Neu5Ac(a2-8)Neu5Ac(a2-3)[GalNAc(b1-4)]Gal(b1-4)Glc
# Procedure, shortened: as §1
# [20] = target: Neu5Ac(b2-6)Gal(b1-4)GlcNAc
# Procedure, shortened: as §1
binder,measurement,setting,value
B1,glycan array binding signal (z-score),GalNAc4S6S(b1-4)GlcNAc,-0.021
same,glycan array binding signal (z-score),GlcA(b1-6)Gal,9.35
same,glycan array binding signal (z-score),[1],-0.264
same,glycan array binding signal (z-score),GlcNAc(b1-3)Fuc,0.069
same,glycan array binding signal (z-score),GlcNAc(b1-3)Gal,-0.201
same,glycan array binding signal (z-score),[2],1.11
same,glycan array binding signal (z-score),[3],0.58
same,glycan array binding signal (z-score),[4],-0.264
same,glycan array binding signal (z-score),GlcNAc(b1-3)GalNAc,-0.361
same,glycan array binding signal (z-score),[5],-0.082
same,glycan array binding signal (z-score),[6],-0.168
same,glycan array binding signal (z-score),[7],0.519
same,glycan array binding signal (z-score),[8],0.292
same,glycan array binding signal (z-score),[9],-0.346
same,glycan array binding signal (z-score),[10],-0.638
same,glycan array binding signal (z-score),[11],-0.58
same,glycan array binding signal (z-score),[12],-0.574
same,glycan array binding signal (z-score),[13],-0.185
same,glycan array binding signal (z-score),[14],0.558
same,glycan array binding signal (z-score),[15],2.64
same,glycan array binding signal (z-score),[16],2.97
same,glycan array binding signal (z-score),[17],-0.516
same,glycan array binding signal (z-score),[18],-0.069
same,glycan array binding signal (z-score),Neu5Ac(a2-6)GalNAc,-0.42
same,glycan array binding signal (z-score),[19],0.163
same,glycan array binding signal (z-score),[20],0.011
